Source: PubChem BioAssay AID485346 (Sanford-Burnham Center for Chemical Genomics, 2010)
Hit rate of the full screen: of about 330,000 compounds, about 10,000 (3%) were called active. The full list was thinned out, with actives kept by preference. Unmarked numbers belong to inactive results.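 The calls were made as follows: active = inhibition of at least 50% at 8 µM in the primary screen; inactive = the rest.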

What follows are molecules tested against Protein Mdm4 (Homo sapiens) + E3 ubiquitin-protein ligase Mdm2 (Homo sapiens) (UniProt O15151+Q00987) (assay: disruptors of Mdm2/MdmX RING complex – cell-based, luminescence, split luciferase, SaOS-2, uHTS, primary screen (AID 485346)). Details: SaOS-2 split-luciferase Mdm2/MdmX complementation, at 8 µM, stronger effect = higher value.
Chain of Protein Mdm4 (Homo sapiens) + E3 ubiquitin-protein ligase Mdm2 (Homo sapiens) (O15151 whole entry, looked up): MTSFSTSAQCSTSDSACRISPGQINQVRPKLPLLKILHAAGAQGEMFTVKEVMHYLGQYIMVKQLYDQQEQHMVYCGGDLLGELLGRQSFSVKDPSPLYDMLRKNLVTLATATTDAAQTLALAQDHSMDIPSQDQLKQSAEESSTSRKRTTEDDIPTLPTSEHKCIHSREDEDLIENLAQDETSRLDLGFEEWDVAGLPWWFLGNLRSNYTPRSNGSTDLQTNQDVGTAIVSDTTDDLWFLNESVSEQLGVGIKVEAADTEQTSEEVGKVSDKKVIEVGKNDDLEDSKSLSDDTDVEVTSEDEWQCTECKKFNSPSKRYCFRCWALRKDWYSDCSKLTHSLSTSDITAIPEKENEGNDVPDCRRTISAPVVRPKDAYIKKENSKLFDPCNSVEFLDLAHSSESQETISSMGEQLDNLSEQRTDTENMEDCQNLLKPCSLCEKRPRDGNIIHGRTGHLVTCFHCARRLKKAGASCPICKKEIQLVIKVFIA
Chain of Protein Mdm4 (Homo sapiens) + E3 ubiquitin-protein ligase Mdm2 (Homo sapiens) (Q00987 whole entry, looked up): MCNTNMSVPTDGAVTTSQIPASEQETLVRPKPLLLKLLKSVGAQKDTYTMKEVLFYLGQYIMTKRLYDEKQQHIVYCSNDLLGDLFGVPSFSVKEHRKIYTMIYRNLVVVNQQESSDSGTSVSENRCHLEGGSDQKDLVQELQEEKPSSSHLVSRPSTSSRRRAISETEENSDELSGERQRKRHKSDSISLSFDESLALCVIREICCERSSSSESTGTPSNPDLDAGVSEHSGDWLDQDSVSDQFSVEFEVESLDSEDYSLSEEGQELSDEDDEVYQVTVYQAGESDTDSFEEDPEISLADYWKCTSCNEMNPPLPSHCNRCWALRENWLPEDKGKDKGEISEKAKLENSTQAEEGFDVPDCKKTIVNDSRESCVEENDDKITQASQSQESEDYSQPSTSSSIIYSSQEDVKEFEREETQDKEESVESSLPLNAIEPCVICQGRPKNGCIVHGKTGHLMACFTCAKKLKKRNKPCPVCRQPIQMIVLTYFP

| SMILES | inhibition |
| --- | --- |
| COC(=O)c1ccc(/C=N/OCC(=O)Nc2cc(F)ccc2F)cc1 | -13.4% |
| Cc1ccc2[nH]c3c(=O)n(CC(=O)NCCc4ccc(Cl)cc4)ncc3c2c1 | -13.8% |
| O=C(N[C@H]1C/C=C\C(c2ccc(F)cc2)N(Cc2ccccc2)C(=O)C1)OCC1c2ccccc2-c2ccccc21 (stereo partly drawn) | 20.2% |
| Nc1ccc(C(=O)NCc2ccccc2)cc1 | 3.98% |
| O=c1[nH]c(CCl)nc2cc(-c3ccc(Cl)cc3)sc12 | 80.8% (active) |
| COCc1[nH]nc2c1C(C1C=CCCC1)C(C#N)=C(N)O2 (stereo not drawn) | 23.8% |
| CCC(C)N1C(=O)S/C(=C/c2ccc(Sc3nc4ccccc4[nH]3)o2)C1=O (stereo not drawn) | 89.2% (active) |
| CNC(=S)N/N=C/c1cn(Cc2ccc(C)cc2)c2ccccc12 | 42.2% |
| Cc1cccc(NC(=O)N2CCCCCC2)c1C | 23.2% |
| COc1ccc(C)cc1NC(=O)c1cc(-c2ccccc2)nc2c1cnn2C(C)C | 11.5% |
| CCCCNC(=O)C(C)N(CCN(C)C)C(=O)CCCN1C(=O)NC(c2ccc(Cl)cc2)C(C(=O)OCc2ccccc2)=C1C (stereo not drawn) | 84.8% (active) |
| CCOC(=O)C1=C(C)N=c2s/c(=C\C(=O)OC)c(=O)n2C1c1ccc(OC)cc1 (stereo not drawn) | 12.2% |
| CCOC(=O)C(C)N(c1ccccc1Cl)S(C)(=O)=O (stereo not drawn) | 19% |
| N#CC1=C(N)Oc2cc(O)ccc2C1C1CCCCC1 (stereo not drawn) | 64.7% (active) |
| COc1ccc(NC(=O)c2cc(-c3cc(OC)c(OC)c(OC)c3)nc3ccccc23)c(OC)c1 | 61.6% (active) |
| O=C(OC1CCOC1=O)c1ccc(-c2nc3ccccc3s2)s1 (stereo not drawn) | -9.1% |
| CCOc1ccc2nc(N(CCCN(C)C)C(=O)c3ccc(C(=O)c4ccccc4)cc3)sc2c1 | 48.2% |
| O=C(O)CN(Cc1ccco1)S(=O)(=O)c1ccc(F)cc1 | -22% |
| COC(=O)c1ccc(C2CC(=O)Nc3cc(OC)c(OC)cc32)cc1 (stereo not drawn) | 7.38% |
| COC(=O)Cn1cc(/C=C/[N+](=O)[O-])c2ccccc21 | 23.4% |
| Cc1cccc2sc(N(CCCN(C)C)C(=O)CCS(=O)(=O)c3ccccc3)nc12 | 98.7% (active) |
| COC(=O)C1=C(Nc2ccc(C)cc2)C=C(C)C(C(=O)OC)C1c1ccc(F)cc1 (stereo not drawn) | 50.9% (active) |

| SMILES | inhibition |
| --- | --- |
| CCNC(=O)COc1cc(C)c(Br)c(C)c1 | 15.7% |
| C=C1CCN([C@H](C(=O)NCc2cc(OC)c(OC)c(OC)c2)C(C)C)S(=O)(=O)c2ccccc21 | -24.7% |
| CCCCn1c(N)c(N(CC(C)C)C(=O)c2ccc(Br)o2)c(=O)[nH]c1=O | 25.9% |
| Cc1c(NC(=O)CSc2nnnn2-c2ccc(C(=O)O)cc2)c(=O)n(-c2ccccc2)n1C | 11% |
| O=C(O)CS/C(=C\c1ccc(F)cc1)c1nc2ccccc2s1 | 21.7% |
| Cc1cccc(C(=O)N2CCCC(Nc3ccc(C(C)C)cc3)C2)n1 (stereo not drawn) | -5.26% |
| Cc1cnc(C(=O)OCC(=O)Nc2ccc(Cl)cc2Cl)cn1 | 21.4% |
| Cc1ccccc1CN1C(=O)c2ccccc2Sc2ccc(C(=O)NCCCN3CCOCC3)cc21 | 24.3% |
| Cc1ccc2c(Cl)c(C(=O)Nc3nn[nH]n3)sc2c1 | 16.7% |
| CC(=O)c1ccc2c(c1)c1ccccc1n2CC(C)C | 47.4% |
| Clc1ccc(C[n+]2cc(-c3ccc(Cl)cc3)n3c2CCC3)cc1 | 31.8% |
| CC(Oc1ccccc1)C(=O)NN1Cc2ccccc2C1=N (stereo not drawn) | 16.1% |
| COc1cc(OC)cc(C(=O)OCC(=O)Nc2sccc2C(N)=O)c1 | -6.16% |
| CC1CCCCC1NC(=O)/C(C#N)=C/C=C/c1ccccc1[N+](=O)[O-] (stereo not drawn) | 99.6% (active) |
| O=C(/C=C/c1ccc(Cl)cc1Cl)c1cccnc1 | 17.5% |
| Cc1cc(Nc2cc(N3CCN(C)CC3)nc(Sc3ccc(NC(=O)C4CC4)cc3)n2)n[nH]1 | 88.2% (active) |
| CC(=NCc1ccco1)c1c(C(F)(F)F)[nH]n(-c2nc3ccccc3s2)c1=O | 0.099% |
| NC(=O)C1(C(N)=O)OC1c1ccc(Cl)cc1Cl (stereo not drawn) | 20.9% |
| COCCNC(=O)COc1ccc(N(C)S(=O)(=O)c2ccc3ccccc3c2)cc1 | 16.8% |
| COc1ccc(Br)cc1CN(C)C(=O)C1CC(=O)N(C2CCCC2)C1 (stereo not drawn) | 9.72% |
| CC(C)n1cnc2c(NCc3ccccc3)cc(N[C@@H](CO)Cc3ccccc3)cc21 | 93.5% (active) |
| O=C1/C(=C/c2ccc(F)cc2)SC(=S)N1CCCC(=O)N1CCCCC1CCO (stereo not drawn) | 81.8% (active) |

| SMILES | inhibition |
| --- | --- |
| Cc1cc(C)nc(/N=C2\NC(=O)CC(C(=O)O)N2c2ccc(Cl)cc2Cl)n1 (stereo not drawn) | 3.8% |
| NS(=O)(=O)c1cccc(NC(=O)COC(=O)c2cc([N+](=O)[O-])ccc2N2CCCC2)c1 | 17.6% |
| Cn1cc(/C=C/c2nc3ccccc3c(=O)n2-c2cccc([N+](=O)[O-])c2)c2ccccc21 | 72.2% (active) |
| O=S(=O)(Nc1cccc(-c2ccc(N3CCOCC3)nn2)c1)c1ccc(Cl)c(Cl)c1 | -21.1% |
| CC(Sc1nnc(-c2ccccc2F)n1C1CC1)C(N)=O (stereo not drawn) | 2.33% |
| CCN1CCN(c2nc(Nc3cc(OC)ccc3OC)nc(Nc3cc(OC)ccc3OC)n2)CC1 | 56.2% (active) |
| COC(=O)c1ccccc1NC(=O)C1CC(=O)N(c2ccc(OC)cc2)C1 (stereo not drawn) | 15.5% |
| COc1ccc(C(=O)ON=C2c3ccccc3-c3ccccc32)cc1OC | 7.13% |
| Cc1cccc(NC(=S)NCCN(C2CCCCC2)C2CCCC2)c1 | 44.3% |
| Cc1ccc(/C=C2/SC(=S)N(CCC(=O)NCCCN3CCOCC3)C2=O)cc1 | -3.05% |
| CC(C)Oc1c(Br)cc(Br)cc1/C=N/NC(N)=S | 57.4% (active) |
| COc1ccccc1-c1sc2ccccc2c1-c1ccc(C(C)=O)cc1 | 7.74% |
| COc1ccc(/C=C/C(=O)Nc2ccc(C34CC5CC(CC(O)(C5)C3)C4)cc2)cc1OC | 59.1% (active) |
| CN(CC1CCCO1)S(=O)(=O)c1ccc(C(=O)Nc2ccc(F)cc2)cc1 (stereo not drawn) | 14.6% |
| Cc1nc(-c2ccccc2)cn2c1nc1ccccc12 | 14.8% |
| COc1ccc(S(=O)(=O)N(CC(=O)NCc2ccco2)c2ccc(F)cc2)cc1 | 10.5% |
| CCC(=O)NCc1cc(-c2nn(C)c(=O)c3ccccc23)ccc1OC | 20.9% |
| Cc1sc2nc(CC(N)=O)[nH]c(=O)c2c1-c1ccccc1 | -7.25% |
| COC(=O)c1ccc(C2C3=C(Nc4nnnn42)c2ccccc2OC3)cc1 (stereo not drawn) | 14.2% |
| Cc1nnc(N/N=C/c2ccccn2)[nH]c1=O | 78.6% (active) |
| CC(C)(C)[C@H]1C=C(C(=O)NCc2ccccc2)O[C@@H](OCc2ccc(CO)cc2)C1 | 29.5% |
| Brc1cnc(N2CCCC2)nc1N1CCCCC1 | -7.46% |

| SMILES | inhibition |
| --- | --- |
| CCCCn1nc(C(=O)Nc2cccc(C(=O)NC3CC3)c2)c2ccccc2c1=O | -19.3% |
| CC(Oc1ccc(F)cc1)C(=O)Nc1cc(S(=O)(=O)N2CCOCC2)ccc1N1CCN(C)CC1 (stereo not drawn) | 13.7% |
| CC(Oc1cccc(Cl)c1)C(=O)NC1CC(C)(C)NC(C)(C)C1 (stereo not drawn) | 12.5% |
| COc1ccc(C)cc1NC(=O)CCCN1C(=O)NC(C)(C)C1=O | 7.88% |
| CC1CCN(CC(=O)Nc2nccs2)CC1 | 32.3% |
| CCOc1ccc(S(=O)(=O)Nc2ccc(OC)nc2)cc1 | -9.26% |
| O=C(CCl)Nc1cccc(CP(=O)(c2ccccc2)c2ccccc2)c1 | 96.3% (active) |
| Cc1ccc(C(=O)NCCNC(=O)c2cnccn2)cc1 | 18.3% |
| CCN(C(=O)COC(=O)c1c(NC(C)=O)sc(C)c1C)C1CCS(=O)(=O)C1 (stereo not drawn) | 13.7% |
| O=c1cc(C(F)(F)F)[nH]c(=O)n1C1CCCCC1 | -23.2% |
| COc1ccc(N=C2SC(C(=O)Nc3ccc(F)cc3)CC(=O)N2C)cc1 (stereo not drawn) | 15% |
| CC(=O)NC(Cc1ccc(F)c(F)c1)C(=O)NC1CCN(c2nnnn2-c2ccccc2)CC1 (stereo not drawn) | 6.6% |
| COc1ccc(CCNC(=O)CN(c2ccccc2)S(C)(=O)=O)cc1OC | -2.08% |
| S=C(NCc1cccnc1)Nc1ccc(Cl)cc1Cl | 4.36% |
| Cc1ccc(NC(=O)Nc2nnc(-c3ccncc3)s2)cc1 | 45.1% |
| O=C(NC1CCc2ccccc21)C12CN(Cc3ccccc3)CC1C(c1cccc([N+](=O)[O-])c1)=NO2 (stereo not drawn) | 0.069% |
| O=C(COC(=O)c1cc(-c2cccs2)nn1-c1ccccc1)Nc1cc([N+](=O)[O-])ccc1Cl | -2.96% |
| COC(=O)C1C(=O)NCC1c1ccc(C)cc1 (stereo not drawn) | 13% |
| C/C(=N\Nc1nc(Nc2ccccc2)nc(N2CCOCC2)n1)c1cccs1 | 46.5% |
| CC(C)CN1CCNC(=O)C1CC(=O)N(C)CC1CCOCC1 (stereo not drawn) | 11.5% |
| Cc1nn(Cc2ccc(Cl)cc2)c(Cl)c1/C=N/NC(=O)c1cccnc1 | -2.65% |
| COc1ccc(N(C(=O)c2snc(C(N)=O)c2N)C(C(=O)NC2CCCC2)c2ccco2)cc1OC (stereo not drawn) | 22.9% |
